Bioassay records (PubChem BioAssay)
Pf growth 96h – P. falciparum growth inhibition at 96 hour, primary screen for plastid delayed-death inhibitors | P. falciparum luciferase reporter growth, 96 h | Potency, µM (doses to about 28.7 µM), without a hit: at the top dose activity change, negative = inhibition, actives largely listed as inhibitors | 320,000 compounds, 6.9% hits; also: potency is read from the fitted curve at half-maximal effect; % is scaled to controls: 0 for no effect and ±100 for the full control effect
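Two-generation exposure (96 h) targets delayed-death phenotype. Reporter parasites carrying integrated firefly luciferase, in red cells at 2% hematocrit and 0.05% parasitemia final, kept at 37 C, 5% CO2; luminescence loss indicates inhibition.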
Cycloheximide cs – counter-screen hit for Shiga toxin inhibitors, cycloheximide | cell reporter, cycloheximide protein synthesis inhibition counterscreen | max response, % | 300,000 compounds, 12% hits | AID 2314; in the data active = max response mostly above about 13%, no sharp cut-off; inactive = mostly below about 14%; also: read at 38.3 µM for the half of the compounds with a filed dose; 0% is about no effect
Shiga toxin inh – Shiga toxin inhibition | Vero cells, Shiga toxin protein synthesis inhibition reporter | inhibition, % at 38.7 µM | 290,000 compounds, 9.2% hits; in the data active = inhibition mostly above about 28%, no sharp cut-off; inactive = mostly below about 43%; also: 0% is about no effect
NS1 inh – blocks influenza NS1 protein function. 270,000 compounds, 0.4% hits. Potency, µM (top dose mostly 46.1 µM), inactives show at the top dose activity, positive = more growth; calls by dose curve; also: potency is read from the fitted curve at half-maximal effect; actives are rising curves; nearly all actives have a fitted effect of over 50% in size
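A cell-based growth assay was used: compounds that relieve NS1-induced slow growth of budding yeast raise OD600. Assay medium was yeast nitrogen base with ammonium sulphate and -URA supplement, pH 6.0, with 2% galactose.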
Pf growth 48h – inhibits P. falciparum growth in the first generation, 48 h; P. falciparum luciferase growth in erythrocytes, 48 h; Potency, µM (highest dose often 28.7 µM), without a hit: top-dose activity change, negative = inhibition, actives largely listed as inhibitors; 310,000 compounds, 5.9% hits; AID 504832; also: potency is read from the fitted curve at half-maximal effect; % is scaled to controls: 0 for no effect and ±100 for the full control effect
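Erythrocytes infected with P. falciparum carrying an integrated firefly luciferase reporter (2% hematocrit, 0.1% parasitemia final) were exposed to compounds in RPMI 1640 with 0.5% Albumax at 37 C, 5% CO2. Growth inhibition was scored as reduced luminescence.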
* marks the source's active call; other numbers are inactive results; ? = inconclusive; / = no result shown; [ ] = another dose, or the depositor's remark. The list is not random: actives were taken first. Their share in the collection is about 21%. Unless noted, calls follow the shape of the dose curve; as a rule, active = well fitted inhibition curve with a large enough effect; inconclusive = small, poorly fitted or top-dose-only effect, or another doubt; inactive = no such curve, though single readings can be large or run the other way.

SMILES	Pf growth 96h	Cycloheximide cs	Shiga toxin inh	NS1 inh	Pf growth 48h
COc1ccccc1C(=O)Nc1ccc2c(c1)OCO2	157%	43*	61*	-47%	/
Cc1ccc(NC(=O)CN2CCCC2)cc1Br	?	7	6	2%	22%
COc1ccccc1CNC(=O)COC(=O)c1nc(Cl)ccc1Cl	59%	/	/	/	12%
CCc1cc(C(=O)N2CCN(S(=O)(=O)c3ccc(Cl)cc3)CC2)sc1C	9.3µM*	/	/	/	9.3µM*
O=C(COC(=O)C1CCN(S(=O)(=O)c2cccs2)CC1)NCc1ccccc1	15%	-2	-16	/	-27%
COn1c(-c2ccc(Cl)cc2)nc2ncccc21	62%	49*	60*	-7%	59%
COC(=O)C1C/C(=N/NS(=O)(=O)c2ccc(C)cc2)CS1 (stereo unspecified)	-27%	-1	17	-1%	22%
CC1CN(Cc2nc3ccccc3c(=O)[nH]2)CC(C)O1 (stereo unspecified)	22%	18	-6	1%	7%
NC(=O)C1=C[C@H](c2ccc(Br)cc2)C[C@H](OCc2ccc(CO)cc2)O1	20%	25*	56*	1%	1%
Cc1ccc(CNC(=O)c2ccc(N(C)C)cc2)cc1	21%	23*	61*	/	43%
CCN(C(=O)CSc1nnc2nc(C)cc(C)n12)c1ccccc1	?	-1	-16	/	?
CCCC(=O)Nc1ccc(N2CCCCC2)cc1	/	25*	110*	-5%	68%
C=C(C)c1cccc(C(C)(C)NC(=O)Nc2nncs2)c1	2%	-2	-6	0%	-11%
O=C1c2c([N+](=O)[O-])cc([N+](=O)[O-])cc2S(=O)N1Cc1ccccc1 (stereo unspecified)	?	3	18	/	0%
CCOc1cc(C(=O)Nc2nnc(CC)s2)ccc1OCC(=O)N1CCOCC1	?	-5	6	5%	0.26µM*
COc1ccc(C2=Nn3c(nnc3-c3ccccc3O)SC2)c(OC)c1	/	10	33	/	/
CC(C)Oc1ccc(N2CC(C(=O)Nc3ccc(N4CCOCC4)cc3)CC2=O)cc1 (stereo unspecified)	?	-2	-3	9%	1%
CCCC(=O)Nc1ccc(NC(=O)c2ccccc2OC)cn1	0%	10	23	-38%	?
O=C(/C=C/c1ccc(OC(F)F)cc1)Nc1cccc(S(=O)(=O)NC2=NCCCCC2)c1	-3%	29*	57*	2%	-3%
O=C1C(Nc2ccccc2)=CC(c2ccc(O)cc2)N1c1ccccc1 (stereo unspecified)	?	28*	45*	6%	6%
CCOC(=O)C1(CC2CC2)CCN(S(=O)(=O)C[C@]23CC[C@H](CC2=O)C3(C)C)CC1	0%	-1	7	-6%	?
C=CCN(Cc1cc(OC)ccc1OC)C(=O)c1cc2ccc(OC)cc2[nH]1	?	5	21	-1%	?
N#CC1=C(N)Oc2n[nH]c(-c3ccc(F)cc3)c2C1c1cccnc1 (stereo unspecified)	5.9µM*	-2	-14	4%	/
Cc1cc(NC(=O)CCC(=O)N(CC(=O)NC2CCCC2)c2ccc(F)c(Cl)c2)no1	15%	-5	3	-9%	?
CCN1CCN(c2ccc(N3CCN(C(=O)c4ccc(Br)o4)CC3)nn2)CC1	-26%	/	/	/	-10%
SMILES	Pf growth 96h	Cycloheximide cs	Shiga toxin inh	NS1 inh	Pf growth 48h
CC(C)NC(=O)CSCc1c(F)cccc1Cl	34%	8.4*	9	8%	6%
Cc1cccc(N2CCN(S(=O)(=O)c3cnc[nH]3)CC2)c1C	48%	-8	-17	-8%	/
COc1ccc(N2CCN(c3nc4c(c(=O)[nH]c(=O)n4C)n3Cc3cccc(C)c3)CC2)cc1	48%	-1	10	-34%	10µM*
Oc1cc(NCc2cccnc2)ccc1-c1nc2ccccc2o1	/	53*	84*	-51%	-32%
O=C(O)CC(NNC(=O)c1ccccc1)C(=O)Nc1ccc([N+](=O)[O-])cc1 (stereo unspecified)	0%	37*	67*	15%	12%
COc1cccc(N2C(=NC(=O)COc3ccccc3)SC3CS(=O)(=O)CC32)c1 (stereo unspecified)	?	-8	-6	2%	12%
O=C(NC(=O)N1CCCCCC1)c1ccc(Cl)cc1	?	-1	0	4%	6%
CC(=O)Nc1ccn(-c2ccccc2)n1	?	31*	52*	2%	23%
Cn1c(CNC(=O)c2ccc(F)cc2)cc2ccccc21	?	1	-3	25%	24%
CN(C)C(=O)c1cc(C(=O)c2ccccc2Cl)c[nH]1	?	29*	28	8%	21%
C/C(=N\Nc1ccc(Cl)c(C(=O)O)c1)c1ccc[nH]1	37%	51*	157*	3%	-6%
O=C(COc1cccc2ccccc12)NNC(=O)C1CCCO1 (stereo unspecified)	0%	-2	-10	4%	0%
CCOCCCNC(=O)C1(O)c2ccccc2NC(=O)N1c1ccc(Cl)c(Cl)c1 (stereo unspecified)	?	-4	-1	4%	1%
CCOc1ccc(-c2nnc(SCC(=O)N3CCOCC3)o2)cc1	?	24*	69*	-5%	30%
Cc1cc(C(=O)Nc2ccccc2)nn1C(C)(C)C	315%	43*	67*	-38%	207%
C/C(=N\NC(=O)c1ccccc1C)c1ccc(NC(=O)c2cccs2)cc1	218%	46*	114*	-94%	61%
CCCCNC(=O)O[C@H]1C[C@@H]2CCN3C(=O)CCC(C)(C)[C@H](C1)[C@H]23	-10%	-3	13	4%	1%
CCOc1ccc2nc(NC(=O)c3cnc(C)cn3)sc2c1	?	18*	24	-4%	/
Cc1ccc(-c2csc(C(C#N)=C3CCCC3)n2)cc1	/	25*	74*	-9%	229%
O=C(O)CCCNc1cc(N2CCN(C(=O)c3ccco3)CC2)c2noc3c2c1C(=O)c1ccccc1-3	?	-7	1	22%	?
